Reference: PubChem BioAssay (NCATS)
Inconclusive results are not listed. Calls of active or inactive are those of the source. Unless noted, the call rests on the fitted dose curve; in most records, active means well fitted curve in the direction sought with a large enough effect; inconclusive means small, poorly fitted or top-dose-only effect, or another doubt; inactive means no such curve, though single readings can be large; an effect the other way counts as inactive or inconclusive.

Tests used:
[1] = Validation screen for small molecules that induce DNA re-replication in SW480 colon adenocarcinoma cells (AID 504364)
In short: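 250 cells/well; compound pinned in; 48 hr, 37 C, 5% CO2; Hoechst added, 40 min; nuclear fluorescence imaged, 405 ex / 500-530 em; re-replication scored as increase in high-intensity nuclei.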

[2] = target: Peptidyl-prolyl cis-trans isomerase NIMA-interacting 1 (Homo sapiens) (UniProt Q13526); test: qHTS Validation Assay to Find Inhibitors of Pin1 (AID 504536; active means well fitted inhibition curve with a large enough effect in the polarisation, with a control signal flat, not every such curve was filed as active; the % refers to the polarisation)
In short: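 Fluorescence polarization competition: compounds (titration) displace HiFluor-488-labeled Pin1-1b peptide from Pin1 (0.3 uM final) in pH 7.5 HEPES buffer with DTT, 10 min at room temperature; %Activity normalized to no-enzyme wells, curves fitted.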

[3] = target: Phosphoglycerate kinase, glycosomal (Trypanosoma brucei brucei) (UniProt P07378); test: qHTS Validation Assay to Find Inhibitors of Phosphoglycerate Kinase (AID 504547)
In short: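 Inhibition of the enzyme is judged by a Kinase-Glo Plus luminescent signal following a one-hour incubation at room temperature. Because 1,3-BPG is unstable, it is made in situ by GAPDH at 100nM final; no-PGK wells define the baseline.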

[4] = target: phosphoglycerate mutase (Leishmania major) (UniProt Q4Q090); test: qHTS Validation Assay to Find Inhibitors of Phosphoglycerate Mutase (AID 504548); further: series mostly up to about 58 µM
In short: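 Lm PGAM at 1.25 nM final with substrate in 100 mM TEA pH 7.6, 5 mM MgCl2, 0.01% Tween-20; 45 min at room temperature. Kinase-GloPlus added, 10 min, end-point luminescence read.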

[5] = Inducers of the Endoplasmic Reticulum Stress Response (ERSR) in human glioma: Validation (AID 504836)
In short: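 ERSR induction read as luciferase luminescence (Bright-Glo, 10 min at room temperature) in stably transfected human U87-MG glioma cells exposed to compounds for 16 h, using GRP78 as sensor.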

[6] = target: Ubiquitin carboxyl-terminal hydrolase 1 (Homo sapiens) (UniProt O94782); test: Inhibitors of USP1/UAF1: Pilot qHTS (AID 504865);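 further: rhodamine fluorescence freed from ubiquitin-rhodamine substrate followed over time; top concentration of the series differs between compounds; nearly all actives have a fitted effect of over 35% in size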
In short: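 Kinetic fluorescence assay: 1nM USP1/UAF1, 15 min compound preincubation, then 150nM Ub-Rho; 480/540 nm.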

[7] = qHTS for Inhibitors of ATXN expression: Validation of Cytotoxic Assay (AID 588349)
In short: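 Read-out: ATP-based luminescence (CellTiter Glo) reflecting viability of HEK293 cells after 72 hr incubation at 37 degrees C with a concentration series of each compound.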

[8] = qHTS for Inhibitors of ATXN expression: Validation (AID 588378); further: series mostly up to about 57 µM; nearly all actives have a fitted effect of over 75% in size
In short: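 Validation of ATXN2 expression inhibitors uses a cell-based luciferase fusion reporter in HEK293 cells, with 24 h compound exposure and paired viability (fluorescence) and reporter (luminescence) end-point reads.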

[9] = target: DNA dC->dU-editing enzyme APOBEC-3G (Homo sapiens) (UniProt Q9HC16); test: qHTS for inhibitors of Vif-A3G interactions: Validation (AID 588379)
In short: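 HeLa cells stably expressing Vif and A3G-eYFP, 700 cells/well, incubated overnight at 37 deg C, then exposed to compound overnight at 37 deg C. Inhibition of Vif-mediated degradation read as increased yellow fluorescence (Ex 488/Em 500-530) by laser-scanning cytometry.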

Measured: Potency

Ubiquitin carboxyl-terminal hydrolase 1 (Homo sapiens), sequence (O94782 whole entry, looked up): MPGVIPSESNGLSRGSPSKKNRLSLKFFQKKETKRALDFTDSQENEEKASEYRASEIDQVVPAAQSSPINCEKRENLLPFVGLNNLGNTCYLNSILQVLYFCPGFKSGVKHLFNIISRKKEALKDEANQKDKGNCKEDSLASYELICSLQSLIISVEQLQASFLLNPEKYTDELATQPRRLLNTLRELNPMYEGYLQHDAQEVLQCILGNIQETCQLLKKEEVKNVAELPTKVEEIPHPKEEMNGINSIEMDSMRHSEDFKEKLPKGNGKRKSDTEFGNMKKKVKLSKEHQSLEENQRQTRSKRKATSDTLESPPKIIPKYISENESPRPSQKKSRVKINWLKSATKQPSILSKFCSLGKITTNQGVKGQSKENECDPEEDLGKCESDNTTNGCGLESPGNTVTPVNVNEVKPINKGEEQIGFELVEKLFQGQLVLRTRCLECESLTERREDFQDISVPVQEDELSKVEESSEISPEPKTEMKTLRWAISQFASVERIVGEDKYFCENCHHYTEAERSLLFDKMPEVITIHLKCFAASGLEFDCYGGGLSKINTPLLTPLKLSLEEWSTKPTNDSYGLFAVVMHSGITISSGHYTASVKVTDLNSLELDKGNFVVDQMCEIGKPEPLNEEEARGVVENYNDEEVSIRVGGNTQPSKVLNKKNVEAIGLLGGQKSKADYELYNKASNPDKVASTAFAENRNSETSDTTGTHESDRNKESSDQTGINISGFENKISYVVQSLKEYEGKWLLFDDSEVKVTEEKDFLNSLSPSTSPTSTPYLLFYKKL
phosphoglycerate mutase (Leishmania major), sequence (Q4Q090 1-553): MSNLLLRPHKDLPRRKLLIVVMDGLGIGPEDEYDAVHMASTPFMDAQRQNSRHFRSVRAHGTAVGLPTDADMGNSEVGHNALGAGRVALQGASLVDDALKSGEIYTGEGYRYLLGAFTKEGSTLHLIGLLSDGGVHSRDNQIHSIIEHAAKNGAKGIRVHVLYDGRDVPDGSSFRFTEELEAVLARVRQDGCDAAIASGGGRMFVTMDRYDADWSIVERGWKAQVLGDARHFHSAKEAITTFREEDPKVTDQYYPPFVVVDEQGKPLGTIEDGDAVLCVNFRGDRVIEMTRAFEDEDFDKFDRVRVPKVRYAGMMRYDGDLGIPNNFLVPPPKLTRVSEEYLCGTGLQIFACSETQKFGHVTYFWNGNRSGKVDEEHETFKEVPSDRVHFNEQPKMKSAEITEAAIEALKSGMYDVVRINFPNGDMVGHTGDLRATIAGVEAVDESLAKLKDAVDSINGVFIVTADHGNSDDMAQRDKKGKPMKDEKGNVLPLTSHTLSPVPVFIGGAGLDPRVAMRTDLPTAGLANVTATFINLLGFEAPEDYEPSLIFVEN
Phosphoglycerate kinase, glycosomal (Trypanosoma brucei brucei), sequence (P07378 whole entry, looked up): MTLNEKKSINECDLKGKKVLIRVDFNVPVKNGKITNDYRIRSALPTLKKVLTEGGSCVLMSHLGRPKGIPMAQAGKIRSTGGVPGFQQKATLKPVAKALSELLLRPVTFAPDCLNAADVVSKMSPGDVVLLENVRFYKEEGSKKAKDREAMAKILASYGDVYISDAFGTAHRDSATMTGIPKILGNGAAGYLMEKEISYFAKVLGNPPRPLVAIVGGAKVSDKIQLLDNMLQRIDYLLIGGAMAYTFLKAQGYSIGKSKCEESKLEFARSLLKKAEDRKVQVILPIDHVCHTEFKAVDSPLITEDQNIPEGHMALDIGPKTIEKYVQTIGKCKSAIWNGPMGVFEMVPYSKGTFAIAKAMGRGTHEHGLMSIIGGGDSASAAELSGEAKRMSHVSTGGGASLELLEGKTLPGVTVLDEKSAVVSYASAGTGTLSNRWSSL
Peptidyl-prolyl cis-trans isomerase NIMA-interacting 1 (Homo sapiens), sequence (Q13526 whole entry, looked up): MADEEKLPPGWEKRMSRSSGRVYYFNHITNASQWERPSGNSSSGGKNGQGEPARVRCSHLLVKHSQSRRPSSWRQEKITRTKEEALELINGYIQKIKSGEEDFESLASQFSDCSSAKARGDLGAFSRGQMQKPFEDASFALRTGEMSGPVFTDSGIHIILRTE
DNA dC->dU-editing enzyme APOBEC-3G (Homo sapiens), sequence (Q9HC16 whole entry, looked up): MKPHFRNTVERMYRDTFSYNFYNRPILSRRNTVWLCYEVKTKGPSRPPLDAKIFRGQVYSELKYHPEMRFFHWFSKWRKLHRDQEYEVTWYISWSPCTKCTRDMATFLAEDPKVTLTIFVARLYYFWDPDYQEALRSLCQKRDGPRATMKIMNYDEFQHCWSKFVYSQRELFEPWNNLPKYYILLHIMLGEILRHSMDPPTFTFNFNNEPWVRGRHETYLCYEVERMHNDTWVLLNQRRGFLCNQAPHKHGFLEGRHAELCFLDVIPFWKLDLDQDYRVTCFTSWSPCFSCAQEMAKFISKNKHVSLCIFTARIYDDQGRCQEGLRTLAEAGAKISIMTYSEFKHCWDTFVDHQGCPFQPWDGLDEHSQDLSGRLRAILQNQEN

CS(=N)(=O)CC[C@H](N)C(=O)O (some centres not stated)
not listed: [9]
inactive: all other assays above

CCCN1CCO[C@@H]2c3cc(O)ccc3OC[C@H]21
not listed: [1] | [9]
inactive: all other assays above

CCCN(CCC)C1CCc2ccc(O)cc2C1 (configuration not stated)
not listed: [1] | [9]
inactive: all other assays above

NC(CP(=O)(O)O)C(=O)O (configuration not stated)
not listed: [1] | [9]
inactive: all other assays above

c1ccc(C2(c3ccccc3)CC2C2=NCCN2)cc1 (configuration not stated)
not listed: [1] | [8] | [9]
inactive: all other assays above

CC(Cc1ccc(O)cc1)NCC(O)c1cc(O)cc(O)c1 (configuration not stated)
not listed: [1] | [9]
inactive: all other assays above

NC(N)=NOCCC(N)C(=O)O (configuration not stated)
not listed: [1] | [9]
inactive: all other assays above

C[C@]12N[C@H](Cc3ccccc31)c1ccccc12
not listed: [9]
inactive: all other assays above

CN1C2CCC1CC(OC(=O)c1cc(Cl)cc(Cl)c1)C2 (configuration not stated)
not listed: [1] | [8] | [9]
inactive: all other assays above

O=C(O)Cc1cnc[nH]1
not listed: [1] | [9]
inactive: all other assays above

C[N+]1(C)C2CCC1CC(OC(=O)C(CO)c1ccccc1)C2 (configuration not stated)
not listed: [9]
inactive: all other assays above

Clc1cnc(Oc2ccc(Oc3ncc(Cl)cc3Cl)cc2)c(Cl)c1
not listed: [1] | [9]
inactive: all other assays above

NC(CCP(=O)(O)O)C(=O)O (configuration not stated)
not listed: [1] | [9]
inactive: all other assays above

O=C(O)[C@@H]1CCN1
not listed: [9]
inactive: all other assays above

CC(C)Oc1cccnc1N(C)C1CCN(Cc2ccccc2)CC1
not listed: [1] | [9]
inactive: all other assays above

C[C@]12CCC3C(CC[C@H]4C[C@H](O)CC[C@]34C)C1CC[C@@H]2C(=O)CO (some centres not stated)
not listed: [1] | [9]
inactive: all other assays above

NC1CCc2cc(O)c(O)cc2C1 (configuration not stated)
not listed: [1] | [9]
inactive: all other assays above

NCCc1c[nH]c2ccccc12
not listed: [9]
inactive: all other assays above

C[C@@H]1O[C@H](C[N+](C)(C)C)C[C@H]1O
not listed: [1] | [9]
inactive: all other assays above

Oc1ccc2c3c1O[C@H]1c4[nH]c5c(c4C[C@@]4(O)[C@@H](C2)N(CC2CC2)CC[C@]314)C[C@@]1(O)[C@H]2Cc3ccc(O)c4c3[C@@]1(CCN2CC1CC1)[C@H]5O4
not listed: [7] | [9]
inactive: all other assays above

NC(=O)CN1CC(O)CC1=O (configuration not stated)
not listed: [1] | [9]
inactive: all other assays above

CC(C)NC(C)Cc1ccc(I)cc1 (configuration not stated)
not listed: [1] | [8] | [9]
inactive: all other assays above

NC1CC1c1ccccc1 (configuration not stated)
not listed: [1] | [9]
inactive: all other assays above

O=C(Cc1ccc(Cl)c(Cl)c1)N1CCCCC1CN1CCCC1 (configuration not stated)
inactive: [2] | [3] | [4] | [5] | [6]

Cc1nc(-c2ccc(-c3ccc(C(=O)N4CCc5cc6c(cc54)C4(CCN(C)CC4)CO6)cc3)c(C)c2)no1
inactive: [1] | [9]

CC[C@@H](C(N)=O)N1CCCC1=O
not listed: [1] | [9]
inactive: all other assays above

Cn1cnc(CCN)c1
not listed: [1] | [9]
inactive: all other assays above

O=C(O)CC[N+](=O)[O-]
not listed: [9]
inactive: all other assays above
